# Screens from PubChem.
# An excerpt weighted towards active compounds, which were near 3.4% of everything screened.
# HSF1 activator – increases HSF-1 driven luciferase reporter signal | NIH3T3-HGL HSF-1 luciferase reporter, MG132, 8 h; 100% = twice DMSO control signal | activation, % at 9 µM | 300,000 compounds, 1.7% hits | AID 504408;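 active = mean replicate activation of at least 50% with a set share of replicates each reaching 50%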;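 also: 0% = median of the neutral control wells and 100% = twice that signal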
# Vif inh – blocks HIV Vif function | 340,000 compounds, 0.35% hits | AID 602346 | HEK293T cells, Vif self-association by quenched fluorescence, imaging, 24 h | inhibition, % at 7.49 µM; in the data active = inhibition above about 50%, passing the limit was not always enough
# HSF1 inh – HSF1 inhibition. NIH3T3-HGL HSE-luciferase, MG132-induced, luminescence 8 h; hits give low values. activity change, negative = inhibition, % at 7.5 µM (by protocol). 300,000 compounds, 0.77% hits;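 active = more than half of replicate wells show activity change below -50%, luminescence cut by over half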;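 also: luciferase reports HSF-1 transcriptional activity via heat shock element; 0% = median of DMSO wells and -100% = zero luminescence signal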
# esBAF inh – blocks esBAF chromatin remodeling in mouse ES cells. reporter increase, % at 12.5 µM. Bmi1-luciferase knock-in reporter, 24 h; 100% = twice the neutral-well signal. 350,000 compounds, 2% hits. AID 602393; in the data active = activation above about 40%;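 also: 0% = median of the plate's neutral control wells and 100% = double that signal; a rise in the Bmi1 reporter signal indicates esBAF inhibition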
# Active calls of the source: *; / = no result shown.
SMILES,HSF1 activator,Vif inh,HSF1 inh,esBAF inh
Cc1cc(C)c2c(c1)/C(=N/NS(=O)(=O)c1ccc(Br)cc1)CCC2,-67,/,-54*,-7
Cc1ccc(NC2=C/C(=N/S(=O)(=O)c3cccs3)c3ccccc3C2=O)cc1,-94,2,-94*,/
CN1c2ccc(-c3cccc(F)c3)cc2[C@H]2[C@H](CCN2C(=O)c2ccc3c(c2)OCO3)[C@H]1CO,/,/,/,-2
COc1ccc2cc(-c3csc(-c4cccnc4)n3)ccc2c1,-8,15,-2,59*
C=CCn1c(-c2cc(-c3ccccc3)sc2N)n[nH]c1=S,174*,-6,146,/
Nc1c(-c2ccc(Cl)cc2)nnn1-c1ccccc1,58*,-12,38,79*
Cc1ccccc1OCCCCn1cnc2ccccc21,/,-20,/,-30
C[C@@H]1CN([C@@H](C)CO)S(=O)(=O)c2ccc(-c3ccncc3)cc2O[C@H]1CN(C)C,/,/,/,0
O=C(Nc1ccc(Nc2ccccc2)cc1)c1ccccc1,32,/,15,/
Cc1ccc(NC(=O)c2cc(NC(=O)/C=C\C(=O)O)ccc2N2CCCCC2)cc1,-4,8,-3,/
Cc1ccc(S(=O)(=O)ON2C(=O)c3ccccc3C2=O)c(C)c1,/,12,/,/
C[C@@H]1CCCCO[C@@H](CN(C)Cc2ccccc2)[C@H](C)CN([C@H](C)CO)C(=O)c2cc(NC(=O)Nc3ccc(C(F)(F)F)cc3)ccc2O1,/,/,/,-3
O=C(O)COn1c(-c2ccc(Cl)cc2)nc2ccc(Cl)cc21,92*,26,63,/
C#CCOCCOCCOCCNc1nc(N2CCN(C(=O)CCCCCCCCCCNC(=O)Cn3cc(CCCCCN)nn3)CC2)nc(N2CCN(C(=O)CCCCCCCCCCNC(=O)[C@H]([C@@H](C)CC)n3cc(CCCCN=C(N)N)nn3)CC2)n1,/,104*,/,5
Cc1cccc(-n2c(-c3csc(C(C)C)c3)n[nH]c2=S)c1,19,-6,13,4
Cc1ccccc1CO/N=C/c1[nH]ncc1Br,-89,1,-85*,/
O=C(C[C@@H]1C=C[C@H](NS(=O)(=O)c2ccc(F)cc2)[C@H](CO)O1)NCCc1ccncc1,/,/,/,4
CS(=O)(=O)Oc1ccc2c(c1)O/C(=C\C=C\c1ccccc1)C2=O,109*,-3,56,0
CC(C)(NC(=O)c1cc(Cl)c2ccccc2c1O)C(=O)O,-87,0,-83*,-5
Cc1ccc(S(=O)(=O)n2c(=O)oc3ccccc32)cc1,80*,-3,61,-5
COc1ccc(NC(=O)Nc2ccc3c(c2)CC(=O)N([C@@H](C)CO)C[C@@H](C)[C@H](CN(C)Cc2ccc(Cl)c(Cl)c2)O3)cc1,/,/,/,1
O=c1c2ccccc2oc2c1oc1ccccc12,/,2,/,54*
CCSc1nc2ccccc2n1C(=O)/C=C/c1ccc(OC)c(OC)c1,82*,-6,33,-9
CC(=O)Nc1ccccc1OCc1nnc(-c2cccs2)o1,-8,2,2,18
CCOC(=O)c1c(NC(=O)CN(C)C)sc(C(=O)N(CC)CC)c1C,-12,-5,3,-5
SMILES,HSF1 activator,Vif inh,HSF1 inh,esBAF inh
C[C@@H]1CCCCO[C@@H](CN(C)S(=O)(=O)c2ccc(Cl)cc2)[C@H](C)CN([C@H](C)CO)C(=O)c2cc(NS(=O)(=O)c3cccs3)ccc2O1,/,/,/,-4
Cc1cc(NCCCN)nc(-c2ccccc2O)n1,9,-9,14,45*
COc1ccc(CCNc2cc(C)nc3c(-c4ccccc4)c(C)nn23)cc1OC,13,3,2,-1
CC(C)NC(=O)Nc1ccc2c(c1)C(=O)N([C@H](C)CO)C[C@@H](C)[C@H](CN(C)Cc1ccc(Cl)c(Cl)c1)OCCCC[C@@H](C)O2,/,/,/,0
CCOC(=O)C1(CCOc2ccccc2)CCN(Cc2cccc(-n3cccn3)c2)CC1,-70,-14,-60*,-5
O=C(OCc1ccccc1)N1CCC2CC1c1cc(-c3ccccc3)ccc12 (centres undefined),/,-5,/,8
Cc1ccc(C(=O)N/N=C\c2ccc(OC(=O)c3cccs3)cc2)cn1,-12,3,-1,/
COc1cc(OC)cc(C(=O)NC(C(=O)Nc2ccc3c(c2)OCCO3)C(C)C)c1 (centres undefined),/,-1,/,-13
CC(C)Cc1cc(C(=O)Nc2cccnc2)no1,17,-8,20,57*
COc1ccccc1CNC(=O)C[C@@H]1C[C@@H]2c3cc(NC(=O)CN(C)C)ccc3O[C@@H]2[C@H](CO)O1,/,/,/,5
Clc1ccc(-c2nc3ccccn3c2CN2CCCCC2)cc1,52*,-10,24,-5
O=C(O)c1ccc(N/N=C/c2cc3c(cc2[N+](=O)[O-])OCO3)cc1,5,9,-9,67*
CO[C@H](CN(C)Cc1cc(F)ccc1F)[C@H](C)CN(C(=O)Nc1ccc(F)cc1)[C@H](C)CO,/,/,/,2
